Data from the supplement of paper PMC4466140.

What follows are binders tested against ScBbc1 (assay: SPOT peptide array binding signal intensity (averaged, normalized) (arbitrary units (background-subtracted, floor 0; scale differs between SH3 domains)); higher = stronger binding of the SH3 domain to the peptide).
Procedure, shortened: (§1)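 Peptides were synthetic 15-mers on cellulose membranes, with every cysteine replaced by serine. They were incubated overnight at 4°C with GST-SH3 domains from four yeast species at 10 μg/ml in TBS-based blocking buffer. Binding signal, the replicate-averaged normalized and background-subtracted spot intensity, is in arbitrary units that differ between domains.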

Binder | SPOT peptide array binding signal intensity
KMSRSPPRPPSLKII | 69.5

What follows are binders tested against ScBem1-D1 in the same assay as above.
Procedure, shortened: as §1

Binder | SPOT peptide array binding signal intensity
KMSRSPPRPPSLKII | 8

The binders below were run against ScBzz1-D1 in the same assay as above.
Procedure, shortened: as §1

Binder | SPOT peptide array binding signal intensity
KMSRSPPRPPSLKII | 57

The binders below were run against ScBzz1-D2 in the same assay as above.
Procedure, shortened: as §1

Binder | SPOT peptide array binding signal intensity
KMSRSPPRPPSLKII | 25.5

The binders below were run against ScCyk3 in the same assay as above.
Procedure, shortened: as §1

Binder | SPOT peptide array binding signal intensity
KMSRSPPRPPSLKII | 5

What follows are binders tested against ScFus1 in the same assay as above.
Procedure, shortened: as §1

Binder | SPOT peptide array binding signal intensity
KMSRSPPRPPSLKII | 463

The binders below were run against ScHof1 in the same assay as above.
Procedure, shortened: as §1

Binder | SPOT peptide array binding signal intensity
KMSRSPPRPPSLKII | 0.75

Each binder was assayed against ScHse1 in the same assay as above.
Procedure, shortened: as §1

Binder | SPOT peptide array binding signal intensity
KMSRSPPRPPSLKII | 99.5

The binders below were run against ScLsb1 in the same assay as above.
Procedure, shortened: as §1

Binder | SPOT peptide array binding signal intensity
KMSRSPPRPPSLKII | 39.8

What follows are binders tested against ScLsb2 in the same assay as above.
Procedure, shortened: as §1

Binder | SPOT peptide array binding signal intensity
KMSRSPPRPPSLKII | 18

What follows are binders tested against ScLsb3 in the same assay as above.
Procedure, shortened: as §1

Binder | SPOT peptide array binding signal intensity
KMSRSPPRPPSLKII | 742

The binders below were run against ScLsb4 in the same assay as above.
Procedure, shortened: as §1

Binder | SPOT peptide array binding signal intensity
KMSRSPPRPPSLKII | 142

These binders were tested against ScMyo3 in the same assay as above.
Procedure, shortened: as §1

Binder | SPOT peptide array binding signal intensity
KMSRSPPRPPSLKII | 142

The binders below were run against ScMyo5 in the same assay as above.
Procedure, shortened: as §1

Binder | SPOT peptide array binding signal intensity
KMSRSPPRPPSLKII | 47.2

These binders were tested against ScNbp2 in the same assay as above.
Procedure, shortened: as §1

Binder | SPOT peptide array binding signal intensity
KMSRSPPRPPSLKII | 2300

What follows are binders tested against ScPex13 in the same assay as above.
Procedure, shortened: as §1

Binder | SPOT peptide array binding signal intensity
KMSRSPPRPPSLKII | 464

What follows are binders tested against ScRvs167 in the same assay as above.
Procedure, shortened: as §1

Binder | SPOT peptide array binding signal intensity
KMSRSPPRPPSLKII | 123

Each binder was assayed against ScSho1 in the same assay as above.
Procedure, shortened: as §1

Binder | SPOT peptide array binding signal intensity
KMSRSPPRPPSLKII | 634

Each binder was assayed against ScSla1-D1-D2 in the same assay as above.
Procedure, shortened: as §1

Binder | SPOT peptide array binding signal intensity
KMSRSPPRPPSLKII | 653

Each binder was assayed against ScSla1-D3 in the same assay as above.
Procedure, shortened: as §1

Binder | SPOT peptide array binding signal intensity
KMSRSPPRPPSLKII | 270

These binders were tested against SpAbp1-D1 in the same assay as above.
Procedure, shortened: as §1

Binder | SPOT peptide array binding signal intensity
KMSRSPPRPPSLKII | 177

What follows are binders tested against SpBbc1 in the same assay as above.
Procedure, shortened: as §1

Binder | SPOT peptide array binding signal intensity
KMSRSPPRPPSLKII | 6.75

These binders were tested against SpBzz1-D1 in the same assay as above.
Procedure, shortened: as §1

Binder | SPOT peptide array binding signal intensity
KMSRSPPRPPSLKII | 1270

What follows are binders tested against SpBzz1-D2 in the same assay as above.
Procedure, shortened: as §1

Binder | SPOT peptide array binding signal intensity
KMSRSPPRPPSLKII | 79.2

Each binder was assayed against SpCyk3 in the same assay as above.
Procedure, shortened: as §1

Binder | SPOT peptide array binding signal intensity
KMSRSPPRPPSLKII | 9

Each binder was assayed against SpHof1 in the same assay as above.
Procedure, shortened: as §1

Binder | SPOT peptide array binding signal intensity
KMSRSPPRPPSLKII | 19.5

Each binder was assayed against SpHof1-2 in the same assay as above.
Procedure, shortened: as §1

Binder | SPOT peptide array binding signal intensity
KMSRSPPRPPSLKII | 27

These binders were tested against SpHof1-3 in the same assay as above.
Procedure, shortened: as §1

Binder | SPOT peptide array binding signal intensity
KMSRSPPRPPSLKII | 139

What follows are binders tested against SpHse1 in the same assay as above.
Procedure, shortened: as §1

Binder | SPOT peptide array binding signal intensity
KMSRSPPRPPSLKII | 70

What follows are binders tested against SpLsb1 in the same assay as above.
Procedure, shortened: as §1

Binder | SPOT peptide array binding signal intensity
KMSRSPPRPPSLKII | 9.75

What follows are binders tested against SpLsb4 in the same assay as above.
Procedure, shortened: as §1

Binder | SPOT peptide array binding signal intensity
KMSRSPPRPPSLKII | 1060

The binders below were run against SpMyo1 in the same assay as above.
Procedure, shortened: as §1

Binder | SPOT peptide array binding signal intensity
KMSRSPPRPPSLKII | 224

These binders were tested against SpNbp2 in the same assay as above.
Procedure, shortened: as §1

Binder | SPOT peptide array binding signal intensity
KMSRSPPRPPSLKII | 146

What follows are binders tested against SpPex13 in the same assay as above.
Procedure, shortened: as §1

Binder | SPOT peptide array binding signal intensity
KMSRSPPRPPSLKII | 17

Each binder was assayed against SpRvs167 in the same assay as above.
Procedure, shortened: as §1

Binder | SPOT peptide array binding signal intensity
KMSRSPPRPPSLKII | 92.3

Each binder was assayed against SpSla1-D1-D2 in the same assay as above.
Procedure, shortened: as §1

Binder | SPOT peptide array binding signal intensity
KMSRSPPRPPSLKII | 17

Each binder was assayed against SpSla1-D3 in the same assay as above.
Procedure, shortened: as §1

Binder | SPOT peptide array binding signal intensity
KMSRSPPRPPSLKII | 138
